Reference: PubChem BioAssay AID2472 (National Center for Advancing Translational Sciences (NCATS), 2010)
“And” between values parts separate entries of the source, which are not always exact repeats. Equal values may be shown once. In all, about 290,000 compounds went through this assay and about 2,000 (0.69%) were called active. Cut-off read from the data, not from the text of the source: active = activity change below about -30%; inactive = the rest, inconclusive results apart. The entries come from a sample that favours actives as a whole. More than one record can exist for a structure, and the calls need not agree.

Assay: qHTS Assay for Inhibitors of Fructose-1,6-bisphosphate Aldolase from Giardia Lamblia: Coupling assay counterscreen
Conditions: coupling enzyme system counterscreen, AmpLite Red fluorescence; at 58.2 µM (top of the series)
Method in brief: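 Counterscreen lacking aldolase: glyceraldehyde-3-phosphate coupling-enzyme reagent preincubated 10 min at RT with compound (at 57.5 uM final), then substrate/coupling system with AmpLite Red added; fluorescence read at 525/598 nm after 20 min RT.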
% is set by controls: 0 for no effect and ±100 for the full control effect.

SMILES	activity change, negative = inhibition
CCOC(=O)c1c(C)[nH]c(C)c1S(=O)(=O)N(C)CC(=O)Nc1ccccc1C	0.829% (inactive)
CCCCC1=CC2=CC(=O)C(C)(OC(=O)CC)C(=O)C2=CN1CCCOC(C)C (stereo unspecified)	-25% (inactive) and -18.1% (inactive)
CCN(CC)c1ccc2oc(=O)c(C)nc2c1	-46.3% (active)
Cn1cccc1/C=N/NC(=O)CNc1cccc2ccccc12	-1.22% (inactive)
C[C@H]1Cc2c(-c3ccccc3)nc3c(c2CO1)CN(S(=O)(=O)c1ccc(Cl)c2nonc12)CC3	2.12% (inactive)
Cc1cccc(C(=O)Nc2nnc(S(=O)(=O)N3CCCCCC3)s2)c1	-16.7% (inactive)
CCCN1CCC(=O)N(C(CSc2ccc(C)cc2)Cc2ccccc2)CC1 (stereo unspecified)	2.31% (inactive)
Cc1ccc(-c2ccc(/C=N/NC(=O)CN3CCOCC3)o2)cc1[N+](=O)[O-]	-44% (active)
CN(C)/C=C1/Nc2ccccc2C1=O	-30.5% (active)
Cc1cc(C)cc(NC(=O)N2CCCCCCC2)c1	1.15% (inactive)
O=C1C(Cl)=C(N2CCOCC2)C(=O)N1c1ccccc1	4.18% (inactive)
CC1=C(C(N)=O)C(c2ccc(F)cc2)n2nc(CCCO)nc2N1 (stereo unspecified)	-0.212% (inactive)
O=[N+]([O-])c1ccc(N/N=C/c2ccccc2)cc1	1.24% (inactive)
COCCNC(=O)c1ccc(Cn2c(SCC(=O)NCC3CCCO3)nc3ccc(Br)cc3c2=O)cc1 (stereo unspecified)	0.29% (inactive)
CC(=O)NC1CCN(CC(=O)Nc2nccs2)CC1	-1.15% (inactive)
N#CC1=C(N)Oc2n[nH]c(CSc3ccccc3)c2C12C(=O)Nc1ccccc12 (stereo unspecified)	-1.05% (inactive)
COc1ccc(-c2c3c(=O)n(C)c(=O)n(C)c3cn2NC(C)=O)cc1	-2.71% (inactive)
Cc1cc(C)c([N+](=O)[O-])cc1-c1ccc(/C=N/NC(=O)c2nonc2N)o1	2.52% (inactive)
Cc1coc2c(O)cc3c(c12)OC1(N2CCCCC2)C(=O)NCCCC31 (stereo unspecified)	-43.7% (active)
C=CCOc1ccccc1/C=N/NC(=O)Cc1ccccc1	3.68% (inactive)
CCOc1ccccc1/C=N/NC(=O)CNC(=O)COc1ccccc1	-43.5% (active)
CCCCn1c(SCC(=O)N2CCOCC2)nc2c1c(=O)n(C)c(=O)n2C	-0.5% (inactive)

SMILES	activity change, negative = inhibition
COCCNC(=O)CN(Cc1ccco1)C(=O)CCC(=O)Nc1nccs1	0.963% (inactive)
CN(C)c1ccc(S(=O)(=O)NCC(=O)NCC2CCCCC2)cc1[N+](=O)[O-]	-0.658% (inactive)
Cn1c(CCN2CCCC2)nc2cc(NS(=O)(=O)c3ccccc3)ccc21	-1.06% (inactive)
CCOC(=O)c1cc2occc2n1CC(=O)N1CCN(C(=O)c2ccco2)CC1	2.42% (inactive)
O=c1c(O)c(Br)ccc2c(Br)c(O)c(O)c(O)c12	-45.3% (active)
Cc1ccc(C(=O)N(CC(=O)NC2CCCC2)c2ccc(F)cc2)s1	-3.12% (inactive)
COC(=O)CCCC1=CC2=CC(=O)C(C)(OC(=O)c3cccs3)C(=O)C2=CN1c1cccc(C#N)c1 (stereo unspecified)	-7% (inactive) and -4.26% (inactive)
CCCc1cc(=S)n2c([nH]c3ccccc32)c1C#N	-7.83% (inactive)
CC1(c2ccc3ccccc3c2)NC(=O)N(CC(N)=O)C1=O (stereo unspecified)	-1.62% (inactive)
COc1ccc(-c2c3c(=O)n(C)c(=O)n(C)c3cn2-c2cccc(OC)c2)cc1	3.67% (inactive)
Cc1onc(-c2ccccc2Cl)c1C(=O)OCC(=O)c1ccccc1	-1.67% (inactive)
COC(=O)CCCC1=CC2=CC(=O)C(C)(OC(=O)c3cccs3)C(=O)C2=CN1CC(C)C (stereo unspecified)	-16.4% (inactive) and -34.8% (active)
CNC(=O)N1c2ccccc2C=Cc2ccccc21	-0.0842% (inactive)
Cc1cccc(OCCC(=O)Nc2ccccc2C(N)=O)c1	-1.3% (inactive)
COCCN1C=C2C(=O)C(C)(OC(=O)C3CCCC3)C(=O)C=C2C=C1c1ccsc1 (stereo unspecified)	-33.6% (active) and -32.5% (active)
O=C(N/N=C/c1cccc(OC(=O)c2ccc([N+](=O)[O-])cc2)c1)c1cccnc1	0.693% (inactive)
COc1ccc2[nH]cc(CCNc3ncnc4ccc(-c5ccccc5CN(C)C)cc34)c2c1	-1.31% (inactive)
COCCn1nnnc1C(c1cc2ccc(OC)cc2[nH]c1=O)N1CCc2ccccc2C1 (stereo unspecified)	-47.7% (active)
COc1ccc(C2Nc3ccccc3C(=O)N2c2ccc(F)cc2)cc1Cn1nnc2ccccc21 (stereo unspecified)	2.84% (inactive)
CCCN1CCN(CCCNC(=O)CN2C(=O)COc3ccccc32)CC1	-1.3% (inactive)
CCOc1ccc(C(c2c(C)[nH][nH]c2=O)c2c(C)[nH][nH]c2=O)cc1OCC	-13.2% (inactive)
CN(C)/C=C1/C(=O)Nc2ccccc21	2.47% (inactive)

SMILES	activity change, negative = inhibition
CN(CCOc1ccccc1)C(=O)c1cc(COc2c(F)cccc2F)on1	-0.542% (inactive)
CC(C)(C)c1ccc(NC(=O)NCc2ccco2)cc1	-0.174% (inactive)
O=C(/C=C/c1ccc(N2CCOCC2)cc1)c1ccccc1	-2.68% (inactive)
Cc1ccccc1NC(=O)N1CCCC1C(=O)NCc1ccccc1 (stereo unspecified)	2.24% (inactive)
CS(=O)(=O)c1sc2nc(-c3ccccc3)cc(-c3ccccc3)c2c1N	1.12% (inactive)
COc1ccc(NC(=O)CCn2ccnc2)c(OC)c1	5.46% (inactive)
Cc1ccc(C23CC4CC(CC(C(=O)NCC(=O)O)(C4)C2)C3)cc1	6.61% (inactive)
CC(=O)OCC(NC(=O)C(Cc1ccccc1)NC(=O)OC(C)(C)C)C1OC(n2ccc(=O)[nH]c2=O)C(OC(C)=O)C1OC(C)=O (stereo unspecified)	0.391% (inactive)
O=C(O)CCC(=O)NCc1ccc2[nH]c3c(c2c1)CCCC3	-41.3% (active)
Cc1ccc(-c2nc3ccccc3[nH]c2=O)cc1	1.32% (inactive)
CCOC(=O)c1c(C)[nH]c2c1-c1ccccc1C(=O)C2=O	-46.9% (active)
CCOC(=O)c1c(C)[nH]c(C(=O)NCc2ccccc2OC)c1C	6.66% (inactive)
O=c1ccc2cc(S(=O)(=O)Nc3ccccc3F)ccc2o1	2.93% (inactive)
COc1cccc(CN(C)C(=O)CC23CC4CC(CC(C4)C2)C3)c1OC	-1.24% (inactive)
CC(C)(C)NC(=O)COc1ccc(CNc2ccc3[nH]c(=O)[nH]c3c2)cc1	-49.7% (active)
CCN(CC)c1ccc(/C=N/Nc2nc(C)cc(C)n2)c(O)c1	-8.39% (inactive)
CN(NS(=O)(=O)c1cccs1)c1ncc(C(F)(F)F)cc1Cl	1.61% (inactive)
CC(C)C1=CC2=CC[C@@H]3[C@](C)(CO)CCC[C@]3(C)C2CC1 (stereo partly specified)	-1.26% (inactive)
COC(=O)C1=C(C(=O)OC)[C@@H]2N(C)c3ccccc3[C@@]23C[C@@H](C(=O)OC)N(S(=O)(=O)c2cccs2)C3=N1	-0.105% (inactive)
Cc1cccc(C(=O)Nc2ccc(C(=O)/C=C/c3cccs3)cc2)c1	-6.98% (inactive)
CCn1nccc1C(=O)Nc1ccc(Cl)c(Cl)c1	0.939% (inactive)
N#Cc1c(N2CCCCC2)nc(N)c2c(N)nc(SCC(=O)O)cc12	-31.7% (active)

SMILES	activity change, negative = inhibition
CCOC(=O)c1cc2n(c1N)-c1ccccc1C2=O	-30.6% (active)
O=[N+]([O-])c1ccc(N=Cc2c(O)ccc3ccccc23)cc1	-37.8% (active)
COc1ccc(OCC(=O)Nc2ccc(NC(=O)c3ccco3)c(C)c2)cc1	-0.451% (inactive)
COc1ccc(N2C(=O)c3ccccc3NC2c2ccc(OC)c(CN3CCOCC3)c2)cc1 (stereo unspecified)	-1.28% (inactive)
NS(=O)(=O)c1cccc(NC(=O)CC23CC4CC(CC(Br)(C4)C2)C3)c1	-0.295% (inactive)
O=S(=O)(Nc1ccc2nc(-c3ccco3)[nH]c2c1)c1ccccc1	-35.1% (active)
Cc1c(Cl)cccc1NC(=O)NCc1ccc(C)n1C	0.306% (inactive)
COC(=O)c1ccc(NC(=O)CSc2nnc(CNc3ccc(OC)cc3)n2C)cc1	-19.7% (inactive)
CCOC(=O)C1=NO[C@@]2(C=C(Br)C(=O)[C@H]3O[C@H]32)C1	1.71% (inactive)
CC(C)Cn1c(N)c(C(=O)NCc2cccs2)c2nc3ccccc3nc21	-45.5% (active)
C/C(=N\NC(=O)CNc1cccc2ccccc12)c1ccc(Br)s1	-0.7% (inactive)
Cc1nn(C)cc1/C=C1\CCC/C(=C\c2cn(C)nc2C)C1=O	-3.28% (inactive)
C=CC(C1=CC(=O)C=CC1=O)c1ccc(O)cc1 (stereo unspecified)	-27% (inactive)
COc1cccc(-c2cc(NCCc3c[nH]c4ccc(OC)cc34)ncn2)c1	-31% (active)
C=C1C([C@@]2(C)C(OC(C)=O)CC(=O)O[C@@](C)(COC(C)=O)C2CC(=O)OC)C(OC=O)C(OC(=O)C(O)C(C)CC)[C@]2(C)C(c3ccoc3)CC(=O)C12O (stereo partly specified)	-3.85% (inactive)
CC(C)(C)c1ccc(C(=O)NCCn2c(N)c(C#N)c3nc4ccccc4nc32)cc1	-0.974% (inactive)
COc1cc(NC(=O)c2ccccc2)c(OC)cc1NC(=O)Cc1ccccc1	-0.254% (inactive)
COC(=O)N/N=C/c1cn(CCCOc2ccc(C)cc2)c2ccccc12	-8.57% (inactive)
Cc1ccc(C(=O)NCCN2CCOCC2)cc1C	3.18% (inactive)
COCc1cc(C)n(CC(=O)NCC2CCCO2)c(=O)c1C#N (stereo unspecified)	0.717% (inactive)
